Many of the other results were omitted from the sample, so hits are more common in it than they were.
CD40 NFkB inh: CD40 pathway inhibition in BL2 cells; BL2 NF-kB luciferase reporter, CD40L-induced, 4 h; inhibition, % at 10 µM; 83,000 tested, 0.94% active; AID 1053188;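 active means mean inhibition of at least 50% with a set share of replicates also reaching that level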;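 further: 0% = neutral control wells and 100% = IKK inhibitor VII at 50 µM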
Numbers without * were called inactive; ! = not confirmed by another sample; [ ] = remark or other dose.

What do the screens show for `COc1ccc(-c2cc(=O)c3c(C)cc(O)cc3o2)cc1`?
CD40 NFkB inh: -60

What do the screens show for `C[C@H](CO)N1C[C@H](C)[C@H](CN(C)C(=O)Nc2cccc(Cl)c2Cl)OCc2ccccc2-c2c(n(C)c3ccccc23)C1=O`?
CD40 NFkB inh: 65*[25 µM]

What do the screens show for `c1ccc2[nH]c(-c3cscn3)nc2c1`?
CD40 NFkB inh: -58

What do the screens show for `CO[C@H]1CN(C)C(=O)c2cc(NC(=O)CC(F)(F)F)ccc2OC[C@H](C)N(CC2CC2)C[C@@H]1C`?
CD40 NFkB inh: 2[25 µM]

Results for O=C(Nc1ccc(F)cc1)N1CCCCN2[C@H](CO)[C@@H](c3ccc(C#Cc4ccccc4)cc3)[C@H]2C1 ?
CD40 NFkB inh: 4

How did C[C@@H]1CN([C@H](C)CO)C(=O)CCCn2nncc2CO[C@H]1CN(C)C(=O)Nc1ccc(-c2cccs2)cc1 do in these assays?
CD40 NFkB inh: -29[25 µM]

How did COc1ccc(OCc2cccc(C(=O)NN)c2)cc1 do in these assays?
CD40 NFkB inh: 25*

How did CC(C)(C)n1ncc2c(=O)n(CC(=O)OCc3ccccc3)cnc21 do in these assays?
CD40 NFkB inh: 98*

Results for N#C[C@H]1[C@@H](c2ccccc2-c2cccc(F)c2)[C@@H](CO)N1C(=O)NC1CCCC1 ?
CD40 NFkB inh: 6

How did O=C1S/C(=C\c2ccc(N3CCOCC3)o2)C(=O)N1Cc1ccc(F)cc1 do in these assays?
CD40 NFkB inh: 82*

How did COc1cccc(S(=O)(=O)Nc2ccc3c(c2)[C@@H]2C[C@H](CC(=O)NCc4ccccc4F)O[C@H](CO)[C@@H]2O3)c1 do in these assays?
CD40 NFkB inh: -5[25 µM]

What do the screens show for `N#C[C@H]1[C@H](c2ccc(-c3ccccc3F)cc2)[C@H](CO)N1C(=O)C1CCC1`?
CD40 NFkB inh: 14[25 µM]

What do the screens show for `CC(C)NC(=O)N1[C@H](CO)[C@H](c2ccc(C#CC3CCCCC3)cc2)[C@@H]1C#N`?
CD40 NFkB inh: 12

How did CC(=O)Nc1ccc2c(c1)-c1ccc(F)cc1C2 do in these assays?
CD40 NFkB inh: -6

What do the screens show for `Cc1ccc(S(=O)(=O)N(C)C[C@@H]2Oc3ccc(NC(=O)CCCN(C)C)cc3C(=O)N([C@@H](C)CO)C[C@@H]2C)cc1`?
CD40 NFkB inh: 2[25 µM]

How did C[C@H](CO)N1C[C@H](C)[C@H](CN(C)C(=O)Nc2ccccc2C(F)(F)F)OCc2ccccc2-c2c(n(C)c3ccccc23)C1=O do in these assays?
CD40 NFkB inh: 38[25 µM]

Results for C[C@@H]1CN([C@@H](C)CO)C(=O)c2ccccc2-c2ccccc2CO[C@H]1CN(C)S(=O)(=O)c1ccsc1 ?
CD40 NFkB inh: -14

How did Cc1ccc2oc(-c3cccc(NC(=O)C4CCCO4)c3)nc2c1 (stereo not drawn) do in these assays?
CD40 NFkB inh: -27

Results for CN1C(=O)c2cc(NC(=O)C3CCC3)ccc2OC[C@H]2O[C@@H](CC(=O)NCC3CCCCC3)CC[C@H]21 ?
CD40 NFkB inh: 0

What do the screens show for `CC=Cc1ccc2n(c1=O)C[C@@H]1[C@@H](CO)[C@H](C(=O)NCC3CC3)[C@H]2N1Cc1cccnc1` (mixture of isomers)?
CD40 NFkB inh: 2[25 µM]

What do the screens show for `CN(C)[C@@H]1CCc2[nH]c3ccc(NC(=O)c4ccc(F)cc4)cc3c2C1`?
CD40 NFkB inh: -26[25 µM]

What do the screens show for `COc1ccc2c3c([nH]c2c1)[C@@H](CO)NCC31CN(C(=O)Nc2ccc3c(c2)OCO3)C1`?
CD40 NFkB inh: -13[25 µM]

Results for O=C(C1CCCC1)N1CC(=O)N2[C@H](C1)[C@@H](c1ccc(C#CCc3ccccc3)cc1)[C@@H]2CO ?
CD40 NFkB inh: 51*

How did O=C1CCCCC1Sc1nnc(-c2ccc3c(c2)OCO3)o1 (stereo not drawn) do in these assays?
CD40 NFkB inh: 95*

Results for CCN(CC(=O)Nc1ccc(NC(C)=O)cc1)C(=O)C1CCCC1 ?
CD40 NFkB inh: 1

How did O=C(Cc1ccncc1)Nc1ccc2c(c1)[C@@H]1C[C@@H](CC(=O)N3CCc4ccccc4C3)O[C@@H](CO)[C@@H]1O2 do in these assays?
CD40 NFkB inh: 8[25 µM]

Results for Cc1ccc(S(=O)(=O)Nc2ccc3c(c2)C(=O)N(C)[C@H]2CC[C@@H](CC(=O)NCCc4ccncc4)O[C@@H]2CO3)cc1 ?
CD40 NFkB inh: -12[25 µM]

What do the screens show for `C[C@H]1CN([C@@H](C)CO)C(=O)c2ccccc2-c2ccccc2CO[C@@H]1CN(C)Cc1ccc(C(=O)O)cc1`?
CD40 NFkB inh: -13

Results for C[C@@H]1CCCCO[C@@H](CN(C)C(=O)C2CCCCC2)[C@@H](C)CN([C@H](C)CO)C(=O)c2cc(NS(=O)(=O)c3ccccc3)ccc2O1 ?
CD40 NFkB inh: 67*[25 µM]

How did CC(=O)N(C)C[C@H]1[C@H](c2ccc(-c3ccccc3)cc2)[C@@H](CO)N1C(=O)C1CC1 do in these assays?
CD40 NFkB inh: -17[25 µM]

Results for CC1Cc2ccccc2N1C(=O)c1cnsn1 (stereo not drawn) ?
CD40 NFkB inh: 7

How did NCCOc1ccc(C23CC4CC(CC(C4)C2)C3)cc1 do in these assays?
CD40 NFkB inh: 104*

What do the screens show for `N#Cc1c(-c2ccco2)cc(-c2cccnc2)nc1N`?
CD40 NFkB inh: 2

Results for CCc1cnc(N2[C@H](C#N)[C@H](c3ccc(C#CC(C)C)cc3)[C@H]2CO)s1 ?
CD40 NFkB inh: 5[25 µM]

What do the screens show for `C[C@@H]1CN([C@H](C)CO)C(=O)c2cccc(NS(=O)(=O)c3ccc(Cl)cc3)c2O[C@H]1CN(C)Cc1ccc(C(=O)Nc2ccccc2N)cc1`?
CD40 NFkB inh: -37[25 µM]

Results for CN1c2ccc(-c3ccc(F)cc3)cc2[C@H]2[C@H](CCN2C(=O)c2ccc(F)cc2)[C@@H]1CO ?
CD40 NFkB inh: -1

What do the screens show for `CS(=O)(=O)c1ccc(Cl)c(C(=O)OCC(=O)NC2CCCCCCC2)c1`?
CD40 NFkB inh: 21

What do the screens show for `COc1ccc(-c2ccc3n(c2=O)C[C@@H]2[C@@H](CO)[C@H](C(=O)N(C)C)[C@H]3N2C(=O)c2cnccn2)cc1`?
CD40 NFkB inh: -10[25 µM]

What do the screens show for `O=C(C1CCC1)N1C[C@@H]2[C@H](c3ccccc31)[C@@H](CO)N2C(=O)Cc1ccccn1`?
CD40 NFkB inh: 8

Results for O=S1(=O)N=C(SCCO)c2ccccc21 ?
CD40 NFkB inh: -11

What do the screens show for `N#Cc1cccc(-c2ccc(C3[C@H]4CNC[C@@H]3N4Cc3ccc4c(c3)OCO4)cc2)c1` (stereo partly drawn)?
CD40 NFkB inh: 74*!

How did C[C@@H]1CN([C@@H](C)CO)C(=O)c2cccc(NC(=O)c3ccncc3)c2O[C@H]1CN(C)S(=O)(=O)c1ccccc1 do in these assays?
CD40 NFkB inh: -9[25 µM]

How did CO[C@@H]1CN(C)C(=O)c2ccc(NS(=O)(=O)CC(F)(F)F)cc2OC[C@H](C)N(C(=O)NC(C)C)C[C@H]1C do in these assays?
CD40 NFkB inh: -10[25 µM]

Results for O=C(C[C@@H]1CC[C@H](NC(=O)c2ccc3c(c2)OCO3)[C@@H](CO)O1)NCc1ccc(Oc2ccccc2)cc1 ?
CD40 NFkB inh: -7[25 µM]

What do the screens show for `O=C(CN1CCN(Cc2ccccc2Cl)C1=O)NC1CCCCCCC1`?
CD40 NFkB inh: 11

What do the screens show for `COc1ccc(S(=O)(=O)Nc2ccc3c(c2)C(=O)N([C@H](C)CO)C[C@H](C)[C@@H](CN(C)Cc2ccc(C(F)(F)F)cc2)OCCCC[C@@H](C)O3)cc1`?
CD40 NFkB inh: 53*[25 µM]

How did CCC(=O)N1CC2(C1)CN(Cc1cccc(Cl)c1)[C@@H](CO)c1[nH]c3cc(OC)ccc3c12 do in these assays?
CD40 NFkB inh: -3[25 µM]

What do the screens show for `CCc1csc(N2[C@H](C#N)[C@@H](c3ccc(-c4ccc(F)cc4)cc3)[C@@H]2CO)n1`?
CD40 NFkB inh: 19

Results for C[C@H](CO)N1C[C@H](C)[C@H](CN(C)S(=O)(=O)c2ccccc2)OCc2cn(nn2)CCCC1=O ?
CD40 NFkB inh: -7

What do the screens show for `CCc1csc(N2[C@@H](C#N)[C@@H](c3ccc(C#Cc4ccc(F)cc4)cc3)[C@@H]2CO)n1`?
CD40 NFkB inh: 20[25 µM]

What do the screens show for `c1ccc(-c2noc(-c3ccco3)n2)nc1`?
CD40 NFkB inh: -71

What do the screens show for `Cc1noc(C)c1S(=O)(=O)Nc1ccc2c(c1)C(=O)N([C@H](C)CO)C[C@@H](C)[C@H](CN(C)C(=O)Nc1cccc3ccccc13)OCCCC[C@@H](C)O2`?
CD40 NFkB inh: 75*[25 µM]

How did C[C@H]1CC(=O)NCC/C=C\C[C@H](c2ccc3c(c2)OCO3)NC1=O do in these assays?
CD40 NFkB inh: 6[25 µM]

Results for CCNC(=O)C[C@@H]1CC[C@@H]2[C@H](COC[C@@H](O)CN2C(=O)C2CCCC2)O1 ?
CD40 NFkB inh: -3[25 µM]
